The structures appear in SMILES notation. The panel holds about 83,000 compounds, 20% with a hit somewhere; the sample as a whole holds those more often.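 How to read the values: 0–100, growth inhibition (40 = 60% inhibited); 0, no net growth; -100 to 0, cell death (-40 = 40% of starting cells died; -100 = all dead).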 Values without a mark were called inactive. Calls of active or inactive are those of the source. How the source made its calls: active means growth percent below 10; inactive means the rest.

This note sets out measurements from PubChem BioAssay (NCI).

Among the test systems are SR leukemia; RPMI-8226 leukemia; OVCAR-8 ovarian; OVCAR-5 ovarian; OVCAR-4 ovarian; SK-OV-3 ovarian; IGROV1 ovarian; OVCAR-3 ovarian; HS 578T breast; NCI/ADR-RES ovarian; T-47D breast; BT-549 breast; MDA-MB-435 melanoma; SW-620 colon; MCF7 breast; HCT-116 colon; HCC-2998 colon; KM12 colon.
Common to all, as to test: NCI-60 one-dose screen, 48 h (100 = growth as untreated, 0 = no growth, -100 = all killed)
Common to all, as to details: 10 µM unless noted

`N/C(=N\c1nc2ccc([N+](=O)[O-])cc2s1)C(Cl)(Cl)Cl`: the growth with SR leukemia was 57.7%; in the test on RPMI-8226 leukemia, 38.9%; with OVCAR-8 ovarian, 73.5%; in the test with OVCAR-5 ovarian, 84.1%; in the test on OVCAR-4 ovarian, 67.9%; with SK-OV-3 ovarian, 82.6%. The growth in the test with IGROV1 ovarian was 65.1%; in the test with OVCAR-3 ovarian, 47.4%; with HS 578T breast, 79.9%; in the test with NCI/ADR-RES ovarian, 73.4%; with T-47D breast, 30.7%; in the test with BT-549 breast it was 93.3%. Moreover, the growth was 83.6% in the test with MDA-MB-435 melanoma; 70.5% in the test on SW-620 colon; 40% in the test on MCF7 breast; 53.9% with HCT-116 colon; 74% with HCC-2998 colon; 37.6% in the test on KM12 colon.

For `CCOC(=O)c1c(NCC(=O)Nc2cccc(Cl)c2)sc2c1CCCC2`, the growth in the test on SR leukemia was 69.4%; in the test on RPMI-8226 leukemia, 78.6%; in the test on OVCAR-8 ovarian it was 87.7%; in the test with OVCAR-5 ovarian, 94.5%; in the test on OVCAR-4 ovarian, 80.3%; in the test on SK-OV-3 ovarian it was 84.2%. The growth with IGROV1 ovarian was 50.6%; in the test on OVCAR-3 ovarian it was 82.8%; in the test on HS 578T breast, 77.4%; in the test on NCI/ADR-RES ovarian it was 81.6%; in the test with T-47D breast, 63.4%; in the test on BT-549 breast, 70.1%. For the same compound, the growth in the test with MDA-MB-435 melanoma was -2.01% (active); in the test on SW-620 colon, 76.1%; with MCF7 breast, 43%; in the test with HCT-116 colon it was 73.5%; in the test with KM12 colon, 95.8%.

As to `Cc1ccc(NC(=O)c2ccc(CN3CCN(C)CC3)c(I)c2)cc1Oc1ccc(-c2[nH]nc3ncnc(N)c23)cc1`, the growth was 4.76% (active) with SR leukemia; -3.29% (active) with RPMI-8226 leukemia; 91.8% in the test on OVCAR-8 ovarian; 95.8% with OVCAR-5 ovarian; 96.1% with OVCAR-4 ovarian; 109% in the test with SK-OV-3 ovarian. Further, the growth is 88% in the test on IGROV1 ovarian; 102% in the test on OVCAR-3 ovarian; 66.2% in the test on HS 578T breast; 44.5% in the test on NCI/ADR-RES ovarian; 112% with T-47D breast; 103% with BT-549 breast. Besides, the growth was -67.5% (active) in the test on MDA-MB-435 melanoma; -67.3% (active) in the test on SW-620 colon; -27% (active) with MCF7 breast; -26.6% (active) with HCT-116 colon; 20.7% with KM12 colon.

Take `CC1OC(O[C@@H]2C(O)C(CO)OC(O[C@H]3COC(O[C@H]4CC[C@]5(C)[C@H]6CC[C@]78OC[C@@]9(CC[C@](C)(C=O)C[C@H]97)[C@H](O)C[C@@]8(C)[C@]6(C)CC[C@H]5C4(C)C)[C@@H](OC4OC(CO)[C@@H](O)[C@@H](O)[C@@H]4O)[C@@H]3O)[C@H]2OC2OC[C@@H](O)[C@@H](O)[C@@H]2O)[C@@H](O)[C@@H](O)[C@H]1O` (stereo not given in full): the growth with SR leukemia was -18.3% (active); in the test with RPMI-8226 leukemia it was 32.9%; in the test on OVCAR-8 ovarian, 27.1%; with OVCAR-5 ovarian, -78.7% (active); with OVCAR-4 ovarian, -50.9% (active); in the test on SK-OV-3 ovarian, -93.9% (active). In addition, the growth was 43.8% with IGROV1 ovarian; 79.4% in the test with OVCAR-3 ovarian; -36.9% (active) in the test on HS 578T breast; 46.1% in the test with NCI/ADR-RES ovarian; 53.1% in the test on T-47D breast; -56.9% (active) in the test with BT-549 breast. Also, the growth with MDA-MB-435 melanoma was -55.1% (active); with SW-620 colon it was 10%; in the test on MCF7 breast it was 11%; with HCT-116 colon, -65.9% (active); in the test with KM12 colon it was 23.7%.

On to `Oc1ccc(CSc2nnc(-c3ccc(Br)cc3)n2-c2ccccc2)c2cccnc12`, for which the growth was 37.7% in the test with SR leukemia; 13.7% with RPMI-8226 leukemia; 23.4% in the test on OVCAR-8 ovarian; 54.4% in the test on OVCAR-5 ovarian; 35.7% in the test with OVCAR-4 ovarian; 23.3% with SK-OV-3 ovarian. Besides, the growth was 18.9% in the test with IGROV1 ovarian; 41.5% in the test with OVCAR-3 ovarian; 13% with HS 578T breast; 12.2% in the test on NCI/ADR-RES ovarian; 48.1% in the test with T-47D breast; 40.3% in the test on BT-549 breast. In addition, the growth is 19.5% in the test on MDA-MB-435 melanoma; 26.6% in the test on SW-620 colon; 11% in the test with MCF7 breast; 21.7% in the test with HCT-116 colon; 26.3% in the test with KM12 colon.

As to `Cc1ccc(S(=O)(=O)N/N=C/c2cn(-c3ccc(F)cc3)nc2-c2ccc(S(C)(=O)=O)cc2)cc1`, the growth was 107% in the test on SR leukemia; 106% in the test on RPMI-8226 leukemia; 102% with OVCAR-8 ovarian; 105% in the test with OVCAR-5 ovarian; 101% in the test on OVCAR-4 ovarian; 105% in the test on SK-OV-3 ovarian. In addition, the growth is 99.7% in the test on IGROV1 ovarian; 109% with OVCAR-3 ovarian; 107% in the test on HS 578T breast; 106% with NCI/ADR-RES ovarian; 98.5% in the test on T-47D breast; 105% with BT-549 breast. In addition, the growth with MDA-MB-435 melanoma was 100%; in the test on SW-620 colon it was 103%; with HCT-116 colon it was 107%; in the test with HCC-2998 colon it was 108%; with KM12 colon, 102%.

Regarding `O=c1oc2ccc(-c3ccc(F)cc3F)cc2c(=O)n1-c1cccc(C(F)(F)F)c1`, the growth in the test with SR leukemia was 18.4%; in the test on RPMI-8226 leukemia it was -12.9% (active); in the test with OVCAR-8 ovarian, 12.4%; in the test on OVCAR-5 ovarian it was 10.4%; with OVCAR-4 ovarian, 13.4%; in the test on SK-OV-3 ovarian, 0.403% (active). The growth was 8.17% (active) in the test on IGROV1 ovarian; 10.9% in the test on OVCAR-3 ovarian; -4.83% (active) in the test with HS 578T breast; 4% (active) in the test on NCI/ADR-RES ovarian; 6.01% (active) with T-47D breast; 3.66% (active) in the test on BT-549 breast. Also, the growth was 6.94% (active) in the test with MDA-MB-435 melanoma; 14.2% with SW-620 colon; 2.43% (active) in the test with MCF7 breast; 4.36% (active) with HCT-116 colon; 16.4% with HCC-2998 colon; 6.11% (active) in the test on KM12 colon.

For the compound `COC[C@@]1(C)CC[C@]2(C)CC[C@]3(C)C(=CC[C@@H]4[C@@]5(C)CCCNC(C)(C)[C@@H]5CC[C@]43C)C2C1` (stereo not given in full), the growth in the test on SR leukemia is 4.07% (active); with RPMI-8226 leukemia, 21.3%; in the test on OVCAR-8 ovarian, 88.6%; with OVCAR-5 ovarian, 80%; with OVCAR-4 ovarian, 65.6%; with SK-OV-3 ovarian, 104%. Besides, the growth is 52.3% in the test on IGROV1 ovarian; 78.3% with OVCAR-3 ovarian; 78.5% with HS 578T breast; 72.6% in the test with NCI/ADR-RES ovarian; 70.5% in the test on T-47D breast; 87.4% with BT-549 breast. Further, the growth with MDA-MB-435 melanoma was 44.2%; in the test with SW-620 colon it was 53.2%; with HCT-116 colon, 40.1%; with HCC-2998 colon it was 58.8%; with KM12 colon it was 61.4%.

With `C=C(C)C(=O)O[C@H]1C[C@@]2(C)OC(=CC2=O)/C(CO)=C\[C@H]2OC(=O)C(=C)[C@H]12`, the growth in the test on SR leukemia is -38.5% (active); in the test on RPMI-8226 leukemia it was -25.6% (active); in the test on OVCAR-8 ovarian, 8.5% (active); in the test on OVCAR-5 ovarian it was -56.5% (active); in the test on OVCAR-4 ovarian, 17.4%; in the test with SK-OV-3 ovarian, 81.6%. Besides, the growth with IGROV1 ovarian was -36% (active); in the test with OVCAR-3 ovarian, -93.6% (active); in the test with HS 578T breast it was 17.2%; in the test with NCI/ADR-RES ovarian it was 11.6%; with T-47D breast, -5.88% (active); in the test on BT-549 breast, -7.7% (active). Moreover, the growth with MDA-MB-435 melanoma is -71% (active); in the test on SW-620 colon it was -61.3% (active); with MCF7 breast, -7.53% (active); in the test on HCT-116 colon it was -53.7% (active); in the test on KM12 colon, -8.61% (active).
